Data from PubChem BioAssay (NCI).
This is part of a sample that, as a whole, favours compounds with a hit. Of some 83,000 tested, about 20% had one in any assay.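 Growth was measured after 48 h exposure to one concentration of compound in 96-well plates. Values under 10 count as active.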 The source made the active and inactive calls.

Each molecule was assayed on MDA-MB-468 breast (assay: NCI-60 one-dose screen, 48 h (100 = growth as untreated, 0 = no growth, -100 = all killed)). Settings: 10 µM unless noted.
In the case of `O=C(N(c1ccccc1)c1ccccc1)n1cc(I)c2nc(Cl)nc(Cl)c21`, the growth is reported as 27.8% (inactive). `Cc1ccc(/C=C2\CN(C(=O)OC(C)(C)C)C/C(=C\c3ccc(C)cc3)C2=O)cc1` was tested, and the growth was 56.2% (inactive). In the case of `O=CNc1ccc2c(c1)Cc1cc([N+](=O)[O-])ccc1-2`, the growth is reported as -29.6% (active). In the case of `CC(=O)C1=C(O)C=C2Oc3c(C(=O)/C=C/c4cc(Cl)cc(Cl)c4)c(O)c(C)c(O)c3[C@]2(C)C1=O`, the growth is reported as -41.7% (active). For `Cc1cc(C)c(N2C(=O)CC(Sc3ccccc3N)C2=O)c(C)c1` (stereo unspecified), the growth was 45.6% (inactive). `CCOC(=O)c1nc2c3ccccc3ccn2c1C(=O)OCC` was tested, and the growth was 109% (inactive). `CC/C(=C(\c1ccc(O)cc1)c1ccc(OCCN(C)CCN(C)C(=O)CCCCC(=O)c2c(C)[nH]c(/C=C3\N=C(c4ccc[nH]4)C=C3OC)c2C)cc1)c1ccccc1` was tested, and the growth was 80% (inactive). `CCc1ccc(CCC(=O)Nc2ncc(Cc3cc(Cl)ccc3Cl)s2)o1` was tested, and the growth was -23% (active). For `Cn1cnc2nc[nH]c2c1=S`, the growth was 107% (inactive). For `CC(=O)Oc1csc(N(C(C)=O)c2cc(C(=O)O)cc(C(=O)O)c2)n1`, the growth was 95.2% (inactive). With `O=C1/C(=C/c2ccc(Cl)cc2)CN(Cc2cn(CCCNc3ccnc4cc(Cl)ccc34)nn2)C/C1=C\c1ccc(Cl)cc1` the growth was -69.8% (active). With `COc1ccc(-c2cn(-c3ccc(Cl)cc3)c(SCC(=O)c3ccc([N+](=O)[O-])cc3)n2)cc1` the growth was 71.2% (inactive). `O=C1N(Cc2ccccc2Cl)c2ccccc2C12NN=C(c1ccccc1)S2` (stereo unspecified) was tested, and the growth was 57.2% (inactive). With `CN1CCN(C(=O)[C@@]2(C)CC[C@]3(C)CC[C@]4(C)C(=CC[C@@H]5[C@@]6(C)C/C(=C/c7ccncc7)C(=O)C(C)(C)[C@@H]6CC[C@]54C)[C@@H]3C2)CC1` the growth was 37.5% (inactive). For `CCN(CC)CCCOc1ccc2c(c1)O/C(=C\c1cccc(OC)c1)C2=O`, the growth was 79.8% (inactive). With `CCCCNc1ccc2c3c1cccc3c(=O)n1c3ccccc3nc21` the growth was -12.2% (active). For `Cn1c2c(cc(S(=O)(=O)c3ccccc3)c1=O)CCc1c-2cnn1-c1ccccc1Cl`, the growth was 91.9% (inactive). With `CCN(CCO)CCC(=O)c1ccc([N+](=O)[O-])cc1` the growth was 98.1% (inactive). `COc1cc(Nc2cc(O)c3c(=O)cc(-c4ccccc4)oc3c2)cc(OC)c1` was tested, and the growth was 11.7% (inactive). `CCCCCCCCCCCCCCCCC(Br)C(=O)O` (stereo unspecified) was tested, and the growth was 96% (inactive). `CCOC(=O)Nc1ccc(-c2nc(-c3cccc(O)c3)c(-c3ccnc(Br)c3)[nH]2)cc1` was tested, and the growth was 10.7% (inactive). For `O=C1C=C(O)c2ccccc2C1=O.[Ag]`, the growth was 99% (inactive). With `O=c1ccc2ccccc2o1` the growth was 114% (inactive). With `Cc1ccc(NC(=O)c2ccc(CN3CCN(C)CC3)cc2)cc1Oc1ccc(-c2[nH]nc3ncnc(N)c23)cc1` the growth was 59.3% (inactive). In the case of `CCn1cnc(C[C@H](NC(=O)[C@@H](NC(=O)Nc2cc(C(F)(F)F)cc(C(F)(F)F)c2)C(C)C)C(=O)OC)c1`, the growth is reported as -81.1% [100 µM] (active). For `COc1cc2c(c(OC)c1OC)CCc1cnoc1-2`, the growth was 83.8% (inactive). In the case of `C=C(C)[C@@H]1CC[C@]2(C(=O)O)CC[C@]3(C)[C@H](CC[C@@H]4[C@@]5(C)C/C(=C/c6ccco6)C(=O)C(C)(C)[C@@H]5CC[C@]43C)[C@@H]12`, the growth is reported as -27.1% [100 µM] (active). In the case of `Nc1cc(C(F)(F)F)c(-c2cc(N3CCOCC3)nc(N3CCOCC3)n2)cn1`, the growth is reported as -51.6% (active). `COc1cc2c(cc1OC)CC[N+](CCC[N+](C)(C)C)=C2` was tested, and the growth was 103% (inactive). `CCN(CC)CCCC(C)Nc1ccnc2c(OC)cccc12` (stereo unspecified) was tested, and the growth was 117% (inactive). With `C[C@H]1c2ccccc2CN1CCCOc1cc2c(cc1OCC1CC1)C1(CCCC1)C(N)=N2` the growth was 29.2% (inactive). For `COc1c(O)cc2oc3cc(O[C@@H]4OC(C)[C@@H](O)[C@H](O)C4O)c(CC=C(C)C)c(O)c3c(=O)c2c1CC=C(C)C` (stereo partly specified), the growth was 82.5% (inactive). For `O=C(CCCC(=O)Nc1ccc(Cn2nnc3cc(Cl)c(Cl)cc32)cc1)Nc1ccc(CN2N=NC3C=C(Cl)C(Cl)=CC32)cc1` (stereo unspecified), the growth was 59.1% (inactive). With `CC(C)c1c(C(=O)c2ccccc2)c(-c2ccccc2)c(-c2ccc(F)cc2)n1CC[C@@H](O)C[C@@H](O)CC(=O)O` the growth was 39.2% (inactive). With `NC(=O)CC1C=CCC1` (stereo unspecified) the growth was 111% (inactive). For `COc1ccc(OC)c(NC(=O)/C(C#N)=C/c2ccco2)c1`, the growth was 85.2% (inactive).
